Compound activity: PubChem, Broad Institute
Shown is part of a subset that was picked to be rich in hits.
C diff growth – blocks growth of Clostridium difficile. Clostridium difficile clinical isolate growth, OD600, 24 h; active compounds read low. growth activity, negative = inhibition, % at 16 µg/mL (by protocol). 86,000 compounds, 0.25% hits. AID 1259249;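 active means mean growth activity at or below -80% and every replicate also at or below -80%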;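 further: 0% = DMSO wells and -100% = levofloxacin 16 µg/mL wells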
* = called active by the depositor; ! = repeats disagree.

SMILES | C diff growth
C[C@H]1CN([C@@H](C)CO)C(=O)c2cccc(NC(=O)NC3CCCCC3)c2O[C@H]1CN(C)S(=O)(=O)c1ccc(F)cc1 | -3.8
C[C@@H]1CN([C@H](C)CO)C(=O)c2cc(-c3cccnc3)cnc2O[C@H]1CN(C)C(=O)Nc1ccc2c(c1)OCO2 | -0.2
CC(C)NC(=O)N(C)C[C@H]1Oc2ccc(NS(C)(=O)=O)cc2C(=O)N([C@@H](C)CO)C[C@H]1C | -0.6
COc1ccc(NC(=O)N2CC[C@@H]3[C@H]2c2cc(Br)ccc2N(C)[C@H]3CO)cc1 | 6.9
Fc1ccc(-c2ccc(C3[C@@H]4CN(Cc5ccccc5)C[C@H]3N4)cc2)cc1 (stereo not given in full) | -94.1*!
O=C(c1ccc(F)cc1)N1CC[C@H]2[C@H](CO)Nc3ccc(C#Cc4ccccc4F)cc3[C@H]21 | 68.9
CC(C)NC(=O)N(C)C[C@@H]1OCCCC[C@@H](C)Oc2ccc(NC(=O)CCC(F)(F)F)cc2C(=O)N([C@@H](C)CO)C[C@@H]1C | 0.7
O=C(NCC[C@@H]1CC[C@@H](NC(=O)C2CC2)[C@@H](CO)O1)Nc1ccc(Cl)cc1 | -3.8
C/C=C/c1ccc([C@@H]2[C@@H](CO)N(S(C)(=O)=O)C23CN(C(=O)CC)C3)cc1 | -5.1
C[C@H](CO)N1C[C@H](C)[C@H](CN(C)C(=O)C2CCCCC2)Oc2cc(C#CC3CC3)ccc2S1(=O)=O | 2.2
COc1ccc(CN(C)C[C@@H]2Oc3c(NC(=O)Nc4ccc(C(F)(F)F)cc4)cccc3C(=O)N([C@H](C)CO)C[C@@H]2C)cc1 | 16.9
COc1ccc(NC(=O)N2C[C@@H]3N[C@H](C2)C3c2ccc(-c3cccc(F)c3)cc2)cc1 (stereo not given in full) | 2.8
COc1ccc(NC(=O)N2CC[C@H]3[C@@H]2c2cc(Br)ccc2N(C)[C@H]3CO)cc1 | -98.5*
CC(C)(O)C#Cc1ccc([C@H]2[C@@H](CO)N3CCCCN(Cc4ccccc4F)C[C@@H]23)cc1 | 6.0
C[C@H](CO)N1C[C@H](C)[C@@H](CN(C)Cc2ccccc2)Oc2ccc(NC(=O)Nc3ccc(F)cc3)cc2CC1=O | -0.5
C[C@@H]1CN([C@@H](C)CO)C(=O)c2cc(NC(=O)Cc3ccccc3)ccc2O[C@@H](C)CCCCO[C@@H]1CN(C)Cc1ccc2c(c1)OCO2 | -3.2
C[C@@H]1CN([C@H](C)CO)C(=O)c2ccccc2-c2ccccc2CO[C@@H]1CN(C)C(=O)Nc1ccc2c(c1)OCO2 | -5.4
O=C(Nc1ccc(F)cc1)N1C[C@@H]2N[C@H](C1)C2c1ccc(-c2cccnc2)cc1 (stereo not given in full) | -4.5
O=C(Nc1ccccc1F)N1C[C@@H]2N[C@H](C1)C2c1ccc(-c2cccc(F)c2)cc1 (stereo not given in full) | 79.1
COc1cccc(-c2ccc([C@H]3[C@H]4CN(C(=O)C5CCC5)CC(=O)N4[C@H]3CO)cc2)c1 | -0.6
Cc1ccc(-c2ccc(C3[C@@H]4CN(C(=O)Nc5ccc(C(F)(F)F)cc5)C[C@H]3N4)cc2)cc1 (stereo not given in full) | -91.6*!
OC[C@H]1Nc2ccc(-c3ccccc3)cc2[C@@H]2[C@H]1CCN2Cc1ccccc1F | -101.0*
CNC(=O)C[C@H]1CC[C@@H]2[C@H](COc3ccc(NC(=O)Nc4ccc(C)cc4)cc3C(=O)N2C)O1 | 26.0
COc1ccc(-c2ccc(C3[C@H]4CNC[C@@H]3N4C(=O)Nc3ccc(C(F)(F)F)cc3)cc2)cc1 (stereo not given in full) | -98.6*!
C[C@H](CO)N1C[C@H](C)[C@@H](CN(C)C(=O)Nc2ccc(F)cc2)Oc2ccc(NS(=O)(=O)c3cccs3)cc2CC1=O | 0.7
SMILES | C diff growth
COc1ccc(CN(C)C[C@@H]2Oc3ccc(NC(=O)Nc4c(C)noc4C)cc3C(=O)N([C@@H](C)CO)C[C@@H]2C)cc1 | 3.6
O=C(NCC[C@H]1CC[C@@H](NC(=O)C2CCCC2)[C@@H](CO)O1)Nc1ccc(Cl)cc1 | -0.8
C[C@@H]1CN([C@H](C)CO)C(=O)c2cccc(NC(=O)c3ccc(-c4nccs4)cc3)c2O[C@H]1CN(C)CC1CCCCC1 | 1.1
C[C@@H]1CCCCO[C@@H](CN(C)Cc2ccc3c(c2)OCO3)[C@H](C)CN([C@H](C)CO)C(=O)c2cc(NC(=O)Nc3ccc(C(F)(F)F)cc3)ccc2O1 | -94.8*
COc1ccc(NC(=O)N(C)C[C@@H]2OCCCC[C@@H](C)Oc3ccc(NC(=O)c4ccccc4)cc3C(=O)N([C@H](C)CO)C[C@@H]2C)cc1 | -4.7
O=C(C[C@@H]1CC[C@@H](NC(=O)C2CC2)[C@@H](CO)O1)Nc1nccs1 | 3.1
CO[C@H]1CN(C)C(=O)c2cc(NC(=O)Nc3ccc(Cl)c(Cl)c3)ccc2OC[C@@H](C)NC[C@@H]1C | -95.9*
C[C@H](CO)N1C[C@H](C)[C@@H](CN(C)C(=O)c2ccccn2)Oc2cc(C#Cc3ccccc3)ccc2S1(=O)=O | 4.2
N#C[C@@H]1[C@H](c2ccccc2)[C@@H](CO)N1C(=O)Nc1cccc(F)c1 | -18.7
COc1ccc(NC(=O)N2[C@@H]3CNC[C@H]2C3c2ccc(-c3ccc(OC)cc3)cc2)cc1 (stereo not given in full) | -10.8
COc1ccccc1CN1CC[C@H]2[C@H](CO)Nc3ccc(C#Cc4ccccc4)cc3[C@H]21 | -99.6*
C[C@@H]1CN([C@@H](C)CO)C(=O)c2cccc(NC(=O)Nc3ccc(C(F)(F)F)cc3)c2O[C@@H]1CN(C)Cc1ccc(Oc2ccccc2)cc1 | -96.3*
O=C(C[C@H]1CC[C@H]2[C@@H](COC[C@H](O)CN2C(=O)Nc2ccc(C(F)(F)F)cc2)O1)NCC1CCCCC1 | -41.6
CO[C@H]1CN(C)C(=O)c2cc(NC(=O)Nc3ccc(Cl)c(Cl)c3)ccc2OC[C@@H](C)NC[C@H]1C | -97.4*
C[C@H]1CN([C@@H](C)CO)S(=O)(=O)c2ccc(/C=C/c3ccccc3)cc2O[C@H]1CN(C)Cc1ccc(C(=O)O)cc1 | 1.3
O=C(C[C@@H]1CC[C@@H]2[C@H](COC[C@@H](O)CN2C(=O)Nc2ccc(Cl)cc2)O1)NCC1CCCCC1 | 31.9
COc1ccccc1C#Cc1ccc2c(c1)[C@@H]1[C@@H](CCN1C(=O)c1ccncc1)[C@H](CO)N2 | 12.5
CCCNC(=O)[C@H]1[C@H](CO)[C@H]2Cn3c(ccc(-c4cccc(OC)c4)c3=O)[C@H]2N1Cc1nccs1 | -5.1
COc1ccccc1CNC(=O)C[C@@H]1CC[C@@H]2[C@H](COC[C@@H](O)CN2C(=O)Nc2ccccc2)O1 | -3.4
Cc1noc(C)c1S(=O)(=O)N(C)C[C@@H]1Oc2ccc(NS(=O)(=O)c3ccccc3)cc2C(=O)N([C@@H](C)CO)C[C@@H]1C | 5.2
N#Cc1cccc(-c2ccc(C3[C@H]4CNC[C@@H]3N4Cc3cccc(F)c3)cc2)c1 (stereo not given in full) | -5.6
COc1ccc(NC(=O)Nc2cccc3c2O[C@H](CN(C)Cc2ccc(C(F)(F)F)cc2)[C@H](C)CN([C@@H](C)CO)C3=O)cc1 | -100.8*
